# Measurements from PubChem BioAssay (EPA / NIEHS).
# Results filed as inconclusive are left out. The source made the active and inactive calls. Rule for the calls: active = hit-call score of the fitted dose curve at least 0.9, where 1 is the maximum; inconclusive = response in the unintended direction; inactive = score below 0.9.
# Tested on: not listed separately
# Test: TOX21_p53_BLA_p4_viability: Viability Assessment in the Tox21 HCT-116 p53 Agonism Beta-lactamase Assay, Phase 4 (AID 2283597);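 note: hits lower the luminescence signal meaning cytotoxicity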
# Outline: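 Compound exposure of HCT116 cells lasts 16 h at 37C, 5% CO2, with DMSO stocks diluted 217-fold. Cellular ATP is then quantified by CellTiter-Glo luminescence after 30 min at room temperature.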
row,SMILES,outcome
1,O=C[C@H](O)[C@@H](O)[C@H](O[C@H]1O[C@H](CO)[C@@H](O[C@H]2O[C@H](CO)[C@@H](O)[C@H](O)[C@H]2O)[C@H](O)[C@H]1O)[C@H](O)CO,inactive
2,CCC(C)(Oc1ccc(C2(c3ccc(OC(C)(CC)C(=O)O)cc3)CCCCC2)cc1)C(=O)O (stereo not drawn),inactive
3,Oc1ccc(C2CNCCc3c2cc(O)c(O)c3Cl)cc1 (stereo not drawn),inactive

# Molecular target: Cellular tumor antigen p53 (Homo sapiens) (UniProt P04637)
# Sequence (P04637 whole entry, looked up): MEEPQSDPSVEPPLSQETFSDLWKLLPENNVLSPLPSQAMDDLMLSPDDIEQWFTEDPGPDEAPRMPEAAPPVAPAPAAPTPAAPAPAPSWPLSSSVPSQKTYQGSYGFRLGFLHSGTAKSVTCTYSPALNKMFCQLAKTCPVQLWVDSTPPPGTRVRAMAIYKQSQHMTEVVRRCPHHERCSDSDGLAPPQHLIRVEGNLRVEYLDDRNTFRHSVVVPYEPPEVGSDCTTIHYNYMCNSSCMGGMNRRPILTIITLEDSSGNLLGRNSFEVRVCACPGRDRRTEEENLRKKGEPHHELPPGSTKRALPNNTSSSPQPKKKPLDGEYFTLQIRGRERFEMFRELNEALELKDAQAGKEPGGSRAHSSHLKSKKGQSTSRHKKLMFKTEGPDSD
# Test: TOX21_p53_BLA_p5_ratio: Tox21 HCT-116 p53 Agonism Beta-lactamase Assay, Ratio, Phase 5 (AID 2283599)
# Outline: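 HCT-116 cells carrying a p53-inducible beta-lactamase reporter were seeded at 4000 cells/well and dosed after 5 h with compound in DMSO (217-fold dilution). After 16 h at 37C, CCF4-AM substrate was added for 2 h, and the 460/530 nm emission ratio was scored as gain-of-signal versus DMSO.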
row,SMILES,outcome
1,O=C(c1ccccc1)C1(O)CCCCC1,inactive
2,C=CC(=O)OCC1CCCO1 (stereo not drawn),inactive
3,CCOC(=O)C1=C[C@]2(CC)CCCN3CCc4c(n1c1ccccc41)[C@@H]32,inactive
4,O=C[C@H](O)[C@@H](O)[C@H](O[C@H]1O[C@H](CO)[C@@H](O[C@H]2O[C@H](CO)[C@@H](O)[C@H](O)[C@H]2O)[C@H](O)[C@H]1O)[C@H](O)CO,inactive
5,CC(CN(C)C)CN1c2ccccc2S(=O)(=O)c2ccccc21 (stereo not drawn),inactive
6,CCC(C)(Oc1ccc(C2(c3ccc(OC(C)(CC)C(=O)O)cc3)CCCCC2)cc1)C(=O)O (stereo not drawn),inactive
7,O=C(O)CCCCCCC(=O)O,inactive
8,C#C[C@]1(O)CC[C@H]2[C@@H]3CCC4=CC(=O)CC[C@@H]4[C@H]3C(=C)C[C@@]21CC,inactive
9,Nc1nc2c(ncn2COCCO)c(=O)[nH]1,inactive
10,Oc1ccc(C2CNCCc3c2cc(O)c(O)c3Cl)cc1 (stereo not drawn),inactive
11,COC(=O)Nc1nc2ccc(C(=O)c3ccccc3)cc2[nH]1,inactive
12,CCOC(=O)C1=C(C)NC(C)=C(C(=O)OC)C1c1cccc(Cl)c1Cl (stereo not drawn),inactive
13,NC(=O)c1ccc[n+]([C@@H]2O[C@H](COP(=O)([O-])OP(=O)(O)OC[C@H]3O[C@@H](n4cnc5c(N)ncnc54)[C@H](O)[C@@H]3O)[C@@H](O)[C@H]2O)c1,inactive
14,O=C(O)CCNC(=O)c1ccccc1,inactive
15,NC(=O)N1c2ccccc2CC(=O)c2ccccc21,inactive

# Tested on: not listed separately
# Test: TOX21_p53_BLA_p5_viability: Viability Assessment in the Tox21 HCT-116 p53 Agonism Beta-lactamase Assay, Phase 5 (AID 2283600)
# Outline: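 Counter-readout for cytotoxicity: ATP-dependent luminescence from CellTiter-Glo, read in the beta-lactamase wells after 30 min at RT, following a 16 h compound exposure at 37C.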
row,SMILES,outcome
1,[O]=[Bi][O][Bi]=[O],inactive
2,COC(=O)Nc1nc2ccc(C(=O)c3cccs3)cc2[nH]1,inactive
3,C#CC(O)CCCCC (stereo not drawn),inactive
4,CC1(C)S[C@@H]2[C@H](NC(=O)Cc3ccccc3)C(=O)N2[C@H]1C(=O)O,inactive
5,O=C1OC(OC(=O)c2cccnc2Nc2cccc(C(F)(F)F)c2)c2ccccc21 (stereo not drawn),inactive
6,CC(C)NC[C@@H](O)COc1cccc2ccccc12,inactive
7,O=C(O)[C@H]1CN(C/C=C/P(=O)(O)O)CCN1,inactive
8,NS(=O)(=O)c1cc2c(cc1Cl)NC(Cc1ccccc1)NS2(=O)=O (stereo not drawn),inactive
9,O=C(CO)[C@@H](O)[C@H](O)[C@@H](O)CO,inactive
10,NC(=O)Cc1cccc2ccccc12,inactive
